“And” between values parts separate entries of the source, which are not always exact repeats. Equal values may be shown once. Records with an inconclusive call do not appear. Where a structure was tested more than once in an assay, its records may differ in their call. The source made the active and inactive calls. Unless noted, calls follow the shape of the dose curve; as a rule, active = well fitted curve in the direction sought with a large enough effect in the repeat runs; inconclusive = weak or mixed curves; inactive = no such curve, though single readings can be large; an effect the other way counts as inactive or inconclusive.

The text below walks through data of PubChem BioAssay (Tox21).

For assay [1], the target named is Acetylcholinesterase (Homo sapiens) (UniProt P22303). Kind of assay: Acetylcholinesterase (AChE) small molecule antagonists: enzyme-based qHTS assay (AID 1347397; calls by dose curve; also: nearly all actives have a fitted effect of over 55% in size). The settings on record: Potency: AChE enzyme activity inhibition. The method in brief: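 Colorimetric DTNB readout of acetylthiocholine hydrolysis, 10 min at room temperature, after 30 min room-temperature exposure of 50 mU/mL recombinant human enzyme to compound; DMSO vehicle control.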
Acetylcholinesterase (Homo sapiens), sequence (P22303 whole entry, looked up): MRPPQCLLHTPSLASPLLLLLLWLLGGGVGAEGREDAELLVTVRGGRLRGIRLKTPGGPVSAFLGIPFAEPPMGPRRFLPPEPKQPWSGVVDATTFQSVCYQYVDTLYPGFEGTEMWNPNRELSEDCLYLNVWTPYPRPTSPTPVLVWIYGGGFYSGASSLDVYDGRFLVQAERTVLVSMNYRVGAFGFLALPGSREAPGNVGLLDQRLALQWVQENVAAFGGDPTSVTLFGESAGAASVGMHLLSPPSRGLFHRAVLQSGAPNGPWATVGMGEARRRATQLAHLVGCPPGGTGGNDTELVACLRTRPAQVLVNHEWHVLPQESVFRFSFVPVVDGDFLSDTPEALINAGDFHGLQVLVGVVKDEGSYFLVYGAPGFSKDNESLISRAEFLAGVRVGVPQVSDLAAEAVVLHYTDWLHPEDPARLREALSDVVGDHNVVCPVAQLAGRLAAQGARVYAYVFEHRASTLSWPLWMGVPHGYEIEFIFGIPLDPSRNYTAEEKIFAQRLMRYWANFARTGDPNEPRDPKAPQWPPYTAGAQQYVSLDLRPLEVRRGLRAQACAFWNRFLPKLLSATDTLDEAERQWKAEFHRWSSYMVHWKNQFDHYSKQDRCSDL
Background: Quantitative high-throughput screening tests each substance at several concentrations.

The target is the same in assay [2]. Kind of assay: Acetylcholinesterase (AChE) small molecule antagonists: fluorescence cell-based qHTS assay (AID 1347398; calls by dose curve; also: nearly all actives have a fitted effect of over 50% in size). The note with it: Potency: AChE activity. The method in brief:
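Cellular AChE activity read as thiocholine from acetylthiocholine hydrolysis, detected by Thiolite Green fluorescence at 490/520 nm after 40 min at room temperature. Compounds were pre-incubated 30 min at 37 C on adherent SH-SY5Y cells.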

Assay [3] shares this target. Kind of assay: Acetylcholinesterase (AChE) small molecule antagonists: enzyme-based qHTS assay with human liver microsomes (AID 1347399; calls by dose curve; also: nearly all actives have a fitted effect of over 60% in size). The note with it: Potency: qHTS inhibition. The method in brief: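 Recombinant human AChE (50 mU/mL in the enzyme mix) and human liver microsomes (0.25 mg/mL final) were preincubated with compound and NADPH (0.25 mg/mL final) for 30 min at 37 C. Acetylthiocholine/DTNB was then added; thiocholine was read colorimetrically after 10 min at room temperature.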

For assay [4], the target named is Cytochrome P450 2D6 (Homo sapiens) (UniProt P10635). Kind of assay: Cytochrome P450 Family 2 Subfamily D Member 6 (CYP2D6) small molecule antagonists: luciferase reporter qHTS assay (AID 1671196). Also: nearly all actives have a fitted effect of over 50% in size. Also: potency is read from the fitted curve at half-maximal effect. The method in brief: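 Room-temperature luminescent CYP2D6 activity assay: compound preincubated 10 min with enzyme–substrate mix, NADPH-initiated reaction 1 h, detection reagent 20 min before reading.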
Cytochrome P450 2D6 (Homo sapiens), sequence (P10635 whole entry, looked up): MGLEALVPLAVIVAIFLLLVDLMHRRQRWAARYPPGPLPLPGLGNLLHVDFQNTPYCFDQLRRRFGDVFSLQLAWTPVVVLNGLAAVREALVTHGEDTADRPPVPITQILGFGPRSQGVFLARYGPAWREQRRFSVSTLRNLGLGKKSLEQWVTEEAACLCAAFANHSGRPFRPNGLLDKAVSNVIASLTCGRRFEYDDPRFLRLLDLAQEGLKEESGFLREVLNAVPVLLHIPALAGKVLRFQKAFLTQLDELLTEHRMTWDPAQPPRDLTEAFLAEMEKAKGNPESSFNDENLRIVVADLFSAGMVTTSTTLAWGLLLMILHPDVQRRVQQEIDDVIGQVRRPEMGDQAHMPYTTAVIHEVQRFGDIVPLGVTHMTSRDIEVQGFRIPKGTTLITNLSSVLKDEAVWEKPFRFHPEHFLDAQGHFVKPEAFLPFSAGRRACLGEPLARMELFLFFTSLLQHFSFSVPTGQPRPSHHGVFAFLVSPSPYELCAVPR

The target in assay [5] is Cytochrome P450 2C9 (Homo sapiens) (UniProt P11712). Put plainly: Cytochrome P450 Family 2 Subfamily C Member 9 (CYP2C9) small molecule antagonists: luciferase reporter qHTS assay (AID 1671198). Also: nearly all actives have a fitted effect of over 50% in size. Also: potency is read from the fitted curve at half-maximal effect. The gist of the method:
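Enzyme-substrate mix preincubated with compound 10 min at room temperature; reaction started with NADPH regeneration solution, 1 h 37C. Luminescent luciferin product read after 20 min detection reagent.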
On the technique in general: A reporter such as luciferase makes a cellular process visible.

The target in assay [6] is Cytochrome P450 1A2 (Homo sapiens) (UniProt P05177). Kind of assay: Cytochrome P450 Family 1 Subfamily A Member 2 (CYP1A2) small molecule antagonists: luciferase reporter qHTS assay (AID 1671199). Also: nearly all actives have a fitted effect of over 50% in size. Also: potency is read from the fitted curve at half-maximal effect. The method in brief: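 Room-temperature CYP1A2 reaction with proluciferin substrate: compounds added from DMSO, 10 min preincubation, NADPH regeneration for 1 h. Luciferin detection reagent then added; luminescence recorded as RLU.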
Cytochrome P450 1A2 (Homo sapiens), sequence (P05177 whole entry, looked up): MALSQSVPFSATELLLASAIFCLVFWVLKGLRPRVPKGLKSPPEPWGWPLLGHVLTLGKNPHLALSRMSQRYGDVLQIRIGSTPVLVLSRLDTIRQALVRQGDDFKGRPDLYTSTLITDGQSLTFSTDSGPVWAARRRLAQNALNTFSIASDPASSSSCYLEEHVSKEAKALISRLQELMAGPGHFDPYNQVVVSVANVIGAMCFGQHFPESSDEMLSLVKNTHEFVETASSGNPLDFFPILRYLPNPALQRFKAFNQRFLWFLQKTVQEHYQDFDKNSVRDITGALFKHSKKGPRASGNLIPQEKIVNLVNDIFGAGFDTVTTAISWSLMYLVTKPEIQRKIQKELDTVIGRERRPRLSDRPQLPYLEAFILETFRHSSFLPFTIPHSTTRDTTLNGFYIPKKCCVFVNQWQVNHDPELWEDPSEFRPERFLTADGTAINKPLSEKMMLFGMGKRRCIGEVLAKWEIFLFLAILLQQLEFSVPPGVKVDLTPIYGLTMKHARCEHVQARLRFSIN

The target in assay [7] is Voltage-gated inwardly rectifying potassium channel KCNH2 (Homo sapiens) (UniProt Q12809). Put plainly: Human Ether-a-go-go-Related Gene (hERG) channel small molecule antagonists: fluorescence cell-based qHTS assay (AID 1671200). Also: nearly all actives have a fitted effect of over 50% in size. Also: potency is read from the fitted curve at half-maximal effect. The method in brief:
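Read-out: thallium influx as a surrogate for potassium, tracked as fluorescence (480 nm ex/540 nm em) every second for 2 min after Stimulus Buffer addition in dye-loaded hERG-U2OS cells.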

Assay [8] concerns the target Cytochrome P450 3A4 (Homo sapiens) (UniProt P08684). Kind of assay: Cytochrome P450 Family 3 Subfamily A Member 4 (CYP3A4) small molecule antagonists: luciferase reporter qHTS assay (AID 1671201). Also: nearly all actives have a fitted effect of over 50% in size. Also: potency is read from the fitted curve at half-maximal effect. The method in brief:
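Luminescent readout (RLU) proportional to CYP3A4 activity, from luciferin generated off a proluciferin substrate. Enzyme–substrate mix plus compound 10 min at room temp, NADPH regeneration 1 h, detection reagent 20 min.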

The target of assay [9] is Cytochrome P450 2C19 (Homo sapiens) (UniProt P33261). Kind of assay: Cytochrome P450 Family 2 Subfamily C Member 19 (CYP2C19) small molecule antagonists: luciferase reporter qHTS assay (AID 1671197). Also: nearly all actives have a fitted effect of over 65% in size. Also: potency is read from the fitted curve at half-maximal effect. The gist of the method: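 Luminescent readout of CYP2C19 activity: luciferin product detected 20 min after adding detection reagent. Before that, compound and enzyme-substrate mix preincubated 10 min at room temperature; NADPH-regenerating system started a 1 h, 37C reaction. Ketoconazole as positive control.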
Cytochrome P450 2C19 (Homo sapiens), sequence (P33261 whole entry, looked up): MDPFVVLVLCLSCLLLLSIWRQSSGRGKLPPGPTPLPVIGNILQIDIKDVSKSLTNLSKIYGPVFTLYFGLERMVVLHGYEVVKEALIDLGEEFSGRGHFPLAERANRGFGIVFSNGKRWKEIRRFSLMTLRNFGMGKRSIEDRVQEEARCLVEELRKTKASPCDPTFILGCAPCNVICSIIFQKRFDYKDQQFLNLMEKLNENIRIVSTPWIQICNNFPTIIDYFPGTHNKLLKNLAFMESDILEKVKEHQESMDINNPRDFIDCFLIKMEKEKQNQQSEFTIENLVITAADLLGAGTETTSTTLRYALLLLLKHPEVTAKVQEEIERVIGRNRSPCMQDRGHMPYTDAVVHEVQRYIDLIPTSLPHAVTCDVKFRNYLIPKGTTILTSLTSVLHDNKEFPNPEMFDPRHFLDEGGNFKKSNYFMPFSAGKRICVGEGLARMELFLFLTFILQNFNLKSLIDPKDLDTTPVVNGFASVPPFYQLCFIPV

Voltage-gated inwardly rectifying potassium channel KCNH2 (Homo sapiens), sequence (Q12809 whole entry, looked up): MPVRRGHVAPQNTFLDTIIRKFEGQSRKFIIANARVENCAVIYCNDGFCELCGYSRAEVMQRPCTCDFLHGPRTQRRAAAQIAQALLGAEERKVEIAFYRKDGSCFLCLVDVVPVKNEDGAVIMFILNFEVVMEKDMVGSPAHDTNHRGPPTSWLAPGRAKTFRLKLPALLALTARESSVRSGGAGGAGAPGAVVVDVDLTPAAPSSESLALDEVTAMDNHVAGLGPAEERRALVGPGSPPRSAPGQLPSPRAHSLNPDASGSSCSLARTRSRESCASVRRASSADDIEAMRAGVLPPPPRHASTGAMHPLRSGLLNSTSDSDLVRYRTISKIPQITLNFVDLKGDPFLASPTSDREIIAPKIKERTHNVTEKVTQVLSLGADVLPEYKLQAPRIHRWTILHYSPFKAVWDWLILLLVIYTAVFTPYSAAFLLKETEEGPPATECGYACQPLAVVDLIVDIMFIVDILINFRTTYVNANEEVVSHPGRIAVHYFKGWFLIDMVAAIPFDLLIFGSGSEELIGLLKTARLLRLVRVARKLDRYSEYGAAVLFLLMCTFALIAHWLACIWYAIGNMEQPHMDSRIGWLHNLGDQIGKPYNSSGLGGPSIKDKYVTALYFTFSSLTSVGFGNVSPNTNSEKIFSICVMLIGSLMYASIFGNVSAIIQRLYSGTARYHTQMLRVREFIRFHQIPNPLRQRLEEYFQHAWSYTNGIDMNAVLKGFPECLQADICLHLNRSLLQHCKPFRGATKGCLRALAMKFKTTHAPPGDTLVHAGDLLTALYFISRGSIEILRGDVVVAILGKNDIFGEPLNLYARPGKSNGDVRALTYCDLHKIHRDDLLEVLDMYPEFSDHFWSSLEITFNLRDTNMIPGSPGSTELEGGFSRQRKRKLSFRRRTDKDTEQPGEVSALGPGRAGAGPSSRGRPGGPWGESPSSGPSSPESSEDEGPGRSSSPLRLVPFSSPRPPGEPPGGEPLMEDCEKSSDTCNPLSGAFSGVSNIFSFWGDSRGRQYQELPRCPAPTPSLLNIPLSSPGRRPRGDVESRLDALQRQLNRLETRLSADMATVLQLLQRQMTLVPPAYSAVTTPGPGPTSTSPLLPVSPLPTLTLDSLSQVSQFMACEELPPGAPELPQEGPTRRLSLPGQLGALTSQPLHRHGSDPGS
Cytochrome P450 3A4 (Homo sapiens), sequence (P08684 whole entry, looked up): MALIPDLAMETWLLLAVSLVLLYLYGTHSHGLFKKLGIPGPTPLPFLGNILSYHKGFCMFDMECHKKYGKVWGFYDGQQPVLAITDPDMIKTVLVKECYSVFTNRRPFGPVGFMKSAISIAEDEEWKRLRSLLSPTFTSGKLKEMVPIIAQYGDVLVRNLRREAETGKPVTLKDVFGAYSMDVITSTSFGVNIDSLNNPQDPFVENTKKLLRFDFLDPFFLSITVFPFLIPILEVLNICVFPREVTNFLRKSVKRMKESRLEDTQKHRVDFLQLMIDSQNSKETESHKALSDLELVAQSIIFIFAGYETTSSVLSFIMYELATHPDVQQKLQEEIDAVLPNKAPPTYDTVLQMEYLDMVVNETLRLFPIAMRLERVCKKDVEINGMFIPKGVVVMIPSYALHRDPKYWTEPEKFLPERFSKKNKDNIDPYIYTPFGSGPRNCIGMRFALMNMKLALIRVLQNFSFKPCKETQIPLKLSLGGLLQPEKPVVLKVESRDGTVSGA
Cytochrome P450 2C9 (Homo sapiens), sequence (P11712 whole entry, looked up): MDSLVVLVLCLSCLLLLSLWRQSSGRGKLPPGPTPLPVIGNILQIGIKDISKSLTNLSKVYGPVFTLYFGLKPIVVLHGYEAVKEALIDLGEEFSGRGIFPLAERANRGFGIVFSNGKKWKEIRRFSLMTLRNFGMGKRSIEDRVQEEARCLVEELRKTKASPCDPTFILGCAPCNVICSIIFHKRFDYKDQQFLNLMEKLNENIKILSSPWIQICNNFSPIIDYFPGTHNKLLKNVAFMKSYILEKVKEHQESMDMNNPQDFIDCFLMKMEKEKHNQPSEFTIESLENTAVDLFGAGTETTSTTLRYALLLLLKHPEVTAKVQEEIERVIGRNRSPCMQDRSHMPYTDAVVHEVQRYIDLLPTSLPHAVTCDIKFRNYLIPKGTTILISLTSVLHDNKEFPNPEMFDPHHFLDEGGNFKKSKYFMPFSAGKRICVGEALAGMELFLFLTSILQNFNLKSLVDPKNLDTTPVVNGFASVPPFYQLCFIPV

Take `O=c1c(C2CC(c3ccc(-c4ccc(Br)cc4)cc3)Cc3ccccc32)c(O)sc2ccccc12` (configuration not stated): the Potency result in [1], in assay [2], in assay [3], in [4], in assay [6] and in [7] was “inactive” throughout. In addition, in assay [8], the Potency entry is “inactive”. For the same compound, the Potency in [5] is 5.49 µM (active).

`CC(=[OH+])/C=C(/C)[O-].CC(=[OH+])/C=C(\C)[O-].CC(=[OH+])/C=C(\C)[O-].[Al]`: the Potency entry in assay [1], in [2], in [3], in [4], in assay [9] and in assay [6] was “inactive” throughout. The Potency entry in [7] and in assay [8] was “inactive” in each case.

`CC(=O)c1ccc(-c2ccccc2)cc1`: the Potency entry in assay [1], in assay [2], in assay [3], in assay [4], in [7] and in assay [8] was “inactive” in each case. For the same compound, the results for the Potency in assay [5] and in [6] were 15.9 µM (active) and 5.03 µM (active), respectively.

In the case of `C[C@]12Cc3nonc3C[C@@H]1CC[C@@H]1[C@@H]2CC[C@@]2(C)[C@H]1CC[C@]2(C)O`, the Potency result in assay [1], in assay [2], in assay [3], in assay [4], in assay [6] and in assay [7] was “inactive” each time. In assay [9], the Potency was 17.4 µM (active).

For `CC(C)[C@H](C(=O)O[C@H](C#N)c1cccc(Oc2ccccc2)c1)c1ccc(Cl)cc1`, the Potency entry in assay [1], in assay [2], in assay [3], in [4], in assay [7] and in [8] was “inactive” in each case. Besides, the Potency was 7.96 µM (active) in assay [9] and 5.63 µM (active) in [5].

On to `CC(C)CCCCCOC(=O)c1ccccc1C(=O)OCCCCCC(C)C`, for which the Potency entry in assay [1], in assay [2], in assay [3] and in assay [7] was “inactive” throughout. Further, the Potency is 27.9 µM (active) in assay [4], 39.5 µM (active) in [9], 35.2 µM (active) in [6] and 2.79 µM (active) in [8].

In the case of `CCCCCCCCCBr`, the Potency entry in assay [1], in assay [2], in [3], in assay [4], in assay [9] and in [6] was “inactive” in each case. The Potency entry in assay [7] and in assay [8] was “inactive” throughout.

As to `O=C(O)C1C2CCC(O2)C1C(=O)O` (configuration not stated), the Potency result in assay [1], in assay [2], in assay [3], in assay [4], in assay [6] and in assay [7] was “inactive” in each case. Also, the Potency entry in assay [8] was “inactive”. In assay [9], the Potency was 36 µM (active) and inactive.

Consider `COc1ccc(N)cc1N`, for which the Potency entry in [1], in assay [2], in assay [3] and in assay [7] was “inactive” each time. Moreover, the Potency in assay [4] is 10.3 µM (active) and 17.1 µM (active); in assay [5], 41.2 µM (active) and 24.2 µM (active); in assay [6] it was 6.53 µM (active) and 38.3 µM (active); in assay [8] it was 11.6 µM (active).

As for `COP(=O)(CCC(=O)NCO)OC`, the Potency result in [1], in [2], in assay [3], in assay [4], in [5] and in [6] was “inactive” each time. For the same compound, the Potency result in assay [7] is “inactive”.

Take `O=c1ssc(Cl)c1Cl`: the Potency entry in [1], in assay [2] and in assay [3] was “inactive” each time. For the same compound, the Potency in assay [4] is 63.3 µM (active); in assay [5], 39.9 µM (active); in [6], 35.6 µM (active); in assay [7] it was 49 µM (active); in [8], 63.3 µM (active).

As to `C[C@H]1O[C@@H](O[C@H]2[C@@H](O)C[C@H](O[C@H]3[C@@H](O)C[C@H](O[C@H]4CC[C@@]5(C)[C@H](CC[C@@H]6[C@@H]5CC[C@]5(C)[C@@H](C7=CC(=O)OC7)CC[C@]65O)C4)O[C@@H]3C)O[C@@H]2C)C[C@H](O)[C@@H]1O`, the Potency result in [1], in assay [2], in assay [3], in assay [4], in assay [9] and in assay [5] was “inactive” throughout. In addition, the Potency entry in assay [7] and in [8] was “inactive” each time.

For the compound `O=C(CCl)C(Cl)Cl`, the Potency entry in assay [1], in [2], in assay [3] and in assay [7] was “inactive” throughout. Moreover, the Potency is 40.3 µM (active) in [4], 56.9 µM (active) in assay [9] and 40.3 µM (active) in [5].

On to `NC(=O)c1ccc(N)nc1`, for which the Potency result in assay [1], in [2], in assay [3], in [4], in assay [9] and in assay [6] was “inactive” throughout. The Potency result in assay [7] and in [8] was “inactive” each time.

In the case of `CCCCCCCCCCCCBr`, the Potency entry in assay [1], in [2], in assay [3], in assay [4], in [5] and in assay [7] was “inactive” each time. In addition, the Potency entry in assay [8] was “inactive”.

Consider `N#CSCSC#N`, for which the Potency entry in assay [1], in assay [2], in [3], in assay [4] and in assay [8] was “inactive” in each case. Further, the Potency in assay [5] was 32.4 µM (active) and 35.2 µM (active); in assay [6], 23 µM (active) and 28 µM (active); in assay [7], 56.2 µM (active) and 43.2 µM (active).

On to `N#CCCO`, for which the Potency result in assay [1], in assay [2], in [3], in [4], in [9] and in [6] was “inactive” in each case. The Potency result in assay [7] and in assay [8] was “inactive” in each case.

For the compound `O=[N+]([O-])c1cc(C(F)(F)F)c(Cl)c([N+](=O)[O-])c1Cl`, the Potency entry in assay [1], in assay [2], in assay [3] and in assay [4] was “inactive” throughout. In addition, the Potency in assay [5] is 12.6 µM (active); in [6], 11.2 µM (active); in assay [7], 27.5 µM (active); in [8], 56.4 µM (active).

Take `ClCc1ccc(Cl)cc1Cl`: the Potency result in [1], in assay [2], in [3], in assay [4], in assay [5] and in [7] was “inactive” in each case. Further, in [8], the Potency result is “inactive”.

As to `CC(C)[C@H](C(=O)OC(C#N)c1cccc(Oc2ccccc2)c1)c1ccc(OC(F)F)cc1` (some centres not stated), the Potency result in assay [1], in [2], in assay [3], in [6] and in assay [7] was “inactive” each time. In addition, the Potency in assay [4] is 5.03 µM (active); in [9] it was 17.8 µM (active).

As to `CN(C)C1CSSSC1`, the Potency result in assay [1], in assay [2], in [3], in [7] and in [8] was “inactive” each time. Besides, the Potency is 39.9 µM (active) in assay [4], 28.3 µM (active) in [5] and 63.3 µM (active) in [6].

Regarding `CC1(C)CN=C(NN=C(/C=C/c2ccc(C(F)(F)F)cc2)/C=C/c2ccc(C(F)(F)F)cc2)NC1`, the Potency result in [1], in [2], in assay [3], in assay [9] and in [8] was “inactive” each time. Moreover, the Potency in assay [4] was 11.2 µM (active); in assay [7], 0.389 µM (active).

For `O=C/C(Cl)=C(/Cl)C(=O)O`, the Potency result in assay [1], in assay [2], in [3], in assay [4], in assay [5] and in assay [6] was “inactive” each time. The Potency result in assay [7] and in assay [8] was “inactive” each time.
